About 83,000 compounds went through this panel and 20% of them were active in at least one assay; those are over-represented in the sample as a whole.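 Values shown are percent growth following 48 h exposure of cells in 96-well plates to a single concentration of compound; below 10 was considered active.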 Unmarked numbers belong to inactive results. Calls of active or inactive are those of the source.

Test systems include DU-145 prostate; K-562 leukemia; MALME-3M melanoma; MDA-MB-231 breast; RXF 393 renal; SF-268 CNS; SF-295 CNS; SF-539 CNS; UACC-257 melanoma; M14 melanoma; HCT-15 colon; HT29 colon; SNB-75 CNS; SNB-19 CNS; U251 CNS; SK-MEL-5 melanoma; UACC-62 melanoma; LOX IMVI melanoma; SK-MEL-28 melanoma; PC-3 prostate.
Common to all, as to experiment: NCI-60 one-dose screen, 48 h (100 = growth as untreated, 0 = no growth, -100 = all killed)
What all share (conditions): 10 µM

Turning to `Oc1ccc(-c2[nH]c3ccccc3c2-c2nc3ccccc3o2)cc1`, the growth is 78.6% with DU-145 prostate; 19.2% with K-562 leukemia; 65% in the assay on MALME-3M melanoma; 48.7% in the assay with MDA-MB-231 breast; 91.6% in the assay with RXF 393 renal; 69.8% with SF-268 CNS. Further, the growth with SF-295 CNS was 72.1%; in the assay with SF-539 CNS, 82.7%; in the assay on UACC-257 melanoma it was 112%; in the assay with M14 melanoma it was 25.1%; in the assay with HCT-15 colon, 25.4%; in the assay with HT29 colon, 27.8%. For the same molecule, the growth in the assay on SNB-75 CNS is 52.3%; in the assay on SNB-19 CNS it was 89.6%; in the assay with U251 CNS, 60.9%; in the assay with SK-MEL-5 melanoma, 43.4%; with UACC-62 melanoma, 59.6%; in the assay on LOX IMVI melanoma it was 34.6%. For the same molecule, the growth in the assay on SK-MEL-28 melanoma is 58%.

Turning to `CC1CCCC(C(=O)O)C1C(=O)O` (stereo not given), the growth with DU-145 prostate is 114%; with K-562 leukemia, 87.6%; with MALME-3M melanoma, 87.8%; in the assay on MDA-MB-231 breast it was 92.8%; in the assay on RXF 393 renal, 94.5%; with SF-268 CNS, 105%. The growth was 94.8% in the assay on SF-295 CNS; 97.8% with SF-539 CNS; 80.8% with UACC-257 melanoma; 94.7% in the assay on M14 melanoma; 102% with HCT-15 colon; 98.8% in the assay with HT29 colon. The growth in the assay with SNB-75 CNS was 100%; in the assay with SNB-19 CNS it was 101%; in the assay on U251 CNS, 86%; with PC-3 prostate it was 76%; in the assay on SK-MEL-5 melanoma it was 102%; in the assay on LOX IMVI melanoma, 98%. The growth in the assay on SK-MEL-28 melanoma is 111%.

Regarding `O=C(O)COc1c(Cl)cc([N+](=O)[O-])cc1Cl`, the growth with DU-145 prostate is 111%; with K-562 leukemia it was 92.2%; in the assay with MALME-3M melanoma, 97.1%; in the assay on MDA-MB-231 breast, 117%; with RXF 393 renal, 102%; in the assay with SF-268 CNS, 96.5%. Moreover, the growth is 100% in the assay with SF-295 CNS; 99.5% in the assay with SF-539 CNS; 79.7% in the assay on UACC-257 melanoma; 88.7% in the assay with M14 melanoma; 103% in the assay with HCT-15 colon; 86.2% with HT29 colon. Moreover, the growth in the assay with SNB-75 CNS was 102%; with SNB-19 CNS, 112%; in the assay on U251 CNS, 97.5%; with PC-3 prostate it was 65.3%; in the assay on SK-MEL-5 melanoma, 96.3%; in the assay on SK-MEL-28 melanoma, 102%.

Take `CCOC(=O)C(C)(c1ccccc1)c1ccccc1`: the growth is 106% with DU-145 prostate; 113% with K-562 leukemia; 112% in the assay on MALME-3M melanoma; 111% in the assay with MDA-MB-231 breast; 123% in the assay with RXF 393 renal; 104% in the assay on SF-268 CNS. For the same molecule, the growth in the assay on SF-295 CNS is 102%; with SF-539 CNS, 97.7%; in the assay with UACC-257 melanoma, 93.5%; in the assay with M14 melanoma it was 102%; with HCT-15 colon, 104%; with HT29 colon, 96.2%. For the same molecule, the growth is 94.2% in the assay on SNB-75 CNS; 99.3% with SNB-19 CNS; 104% in the assay on U251 CNS; 108% in the assay with SK-MEL-5 melanoma; 102% in the assay on UACC-62 melanoma; 102% in the assay on LOX IMVI melanoma. Besides, the growth in the assay with SK-MEL-28 melanoma is 111%.

For the molecule `COc1ccc(-c2cc(-c3ccccc3)nc(SCCCC(=O)NO)n2)cc1`, the growth was 1.16% (active) in the assay on DU-145 prostate; 6.74% (active) with K-562 leukemia; -9.2% (active) in the assay on MALME-3M melanoma; -0.784% (active) in the assay with MDA-MB-231 breast; -40.8% (active) in the assay with RXF 393 renal; -18.8% (active) with SF-268 CNS. Also, the growth in the assay with SF-295 CNS is -39.6% (active); with SF-539 CNS, 0.299% (active); in the assay with UACC-257 melanoma it was -3.3% (active); in the assay with M14 melanoma, -21.8% (active); with HCT-15 colon, 10.8%; in the assay on HT29 colon it was 5.87% (active). Further, the growth in the assay on SNB-75 CNS is -20.1% (active); in the assay on SNB-19 CNS, 10.6%; in the assay on U251 CNS it was -24.5% (active); with SK-MEL-5 melanoma, -57.8% (active); in the assay with UACC-62 melanoma, -65.9% (active); with LOX IMVI melanoma, -65.4% (active). Moreover, in the assay with SK-MEL-28 melanoma, the growth was 19.2%.

For `Cc1ccc(N=Nc2ccccc2)cc1`, the growth in the assay on DU-145 prostate was 111%; in the assay on K-562 leukemia, 112%; with MALME-3M melanoma, 98.4%; with MDA-MB-231 breast, 109%; in the assay on RXF 393 renal, 106%; in the assay on SF-268 CNS, 99.8%. The growth was 90.3% in the assay with SF-295 CNS; 100% with SF-539 CNS; 88% with UACC-257 melanoma; 90.9% in the assay with M14 melanoma; 99.5% in the assay with HCT-15 colon; 92.3% in the assay on HT29 colon. In addition, the growth in the assay on SNB-75 CNS is 105%; in the assay with SNB-19 CNS it was 102%; in the assay on U251 CNS, 101%; in the assay on PC-3 prostate, 78.1%; with SK-MEL-5 melanoma, 102%; in the assay with LOX IMVI melanoma, 103%. Also, the growth in the assay with SK-MEL-28 melanoma is 102%.

On to `Cc1cc(SC#N)cc(C(C)(C)C)c1O`, for which the growth is 110% in the assay with DU-145 prostate; 91.3% in the assay on K-562 leukemia; 85.8% with MALME-3M melanoma; 113% with MDA-MB-231 breast; 118% in the assay on RXF 393 renal; 103% with SF-268 CNS. Further, the growth with SF-295 CNS was 102%; in the assay on SF-539 CNS it was 95.6%; with UACC-257 melanoma, 94.1%; with M14 melanoma it was 90.3%; in the assay on HCT-15 colon, 103%; in the assay with HT29 colon it was 91.4%. The growth with SNB-75 CNS was 92.4%; in the assay with SNB-19 CNS, 113%; with U251 CNS, 91.4%; in the assay on PC-3 prostate it was 66.8%; with SK-MEL-5 melanoma, 101%; in the assay with LOX IMVI melanoma, 100%. Further, the growth in the assay with SK-MEL-28 melanoma is 105%.

For the molecule `NC(CSC(c1ccccc1)(c1ccccc1)c1cccc2ccccc12)C(=O)O` (stereo not given), the growth with DU-145 prostate was 106%; in the assay on K-562 leukemia it was 103%; in the assay on MALME-3M melanoma, 112%; in the assay on MDA-MB-231 breast, 96.1%; in the assay with RXF 393 renal it was 94.2%; with SF-268 CNS, 85%. Besides, the growth in the assay on SF-295 CNS is 91.1%; in the assay with SF-539 CNS, 94.5%; in the assay on UACC-257 melanoma it was 103%; in the assay with M14 melanoma, 108%; with HCT-15 colon, 102%; with HT29 colon, 113%. For the same molecule, the growth in the assay with SNB-75 CNS was 87.6%; with SNB-19 CNS it was 84.9%; with U251 CNS, 93%; with PC-3 prostate it was 84.3%; in the assay with SK-MEL-5 melanoma, 82.6%; in the assay with UACC-62 melanoma it was 90.4%. Further, the growth in the assay with SK-MEL-28 melanoma was 93.7%.

Turning to `CN(C)CCCOc1ccc(OCCCN(C)C)c2c1C(=O)c1ccccc1C2=O`, the growth in the assay with DU-145 prostate was 4.83% (active); in the assay on K-562 leukemia, 7.12% (active); with MALME-3M melanoma it was -43% (active); in the assay on MDA-MB-231 breast, -20.5% (active); in the assay with RXF 393 renal, -9.08% (active); in the assay with SF-268 CNS, -4.36% (active). Also, the growth was 14.4% in the assay with SF-295 CNS; -1.42% (active) in the assay with SF-539 CNS; 5.21% (active) in the assay on UACC-257 melanoma; 1.61% (active) with M14 melanoma; 91.5% in the assay on HCT-15 colon; -20.6% (active) with HT29 colon. In addition, the growth with SNB-75 CNS is -20.6% (active); in the assay with SNB-19 CNS, 7.81% (active); in the assay on U251 CNS it was 5.27% (active); with PC-3 prostate it was 11%; in the assay with SK-MEL-5 melanoma, 10.5%; with LOX IMVI melanoma it was -13.2% (active). For the same molecule, the growth in the assay on SK-MEL-28 melanoma was -4.67% (active).

These data come from PubChem BioAssay (NCI).
